Data: PubChem BioAssay (NCI)
The panel holds about 83,000 compounds, 20% with a hit somewhere; the sample as a whole holds those more often.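 How to read the values: 0–100, growth inhibition (40 = 60% inhibited); 0, no net growth; -100 to 0, cell death (-40 = 40% of starting cells died; -100 = all dead).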 Unmarked numbers belong to inactive results. Activity calls are given as the source filed them. How the source made its calls: active means growth percent below 10; inactive means the rest.

Assays:
Experiment in all cases: NCI-60 one-dose screen, 48 h (100 = growth as untreated, 0 = no growth, -100 = all killed)
Details in all cases: 10 µM unless noted
NCI-H23 lung = system: NCI-H23 lung
NCI-H226 lung = system: NCI-H226 lung
NCI-H322M lung = system: NCI-H322M lung
HOP-62 NSCLC = system: HOP-62 NSCLC
NCI-H460 lung = system: NCI-H460 lung
HOP-92 NSCLC = system: HOP-92 NSCLC
NCI-H522 lung = system: NCI-H522 lung
A549/ATCC NSCLC = system: A549/ATCC NSCLC
786-0 renal = system: 786-0 renal

Compound	growth (NCI-H23 lung)	growth (NCI-H226 lung)	growth (NCI-H322M lung)	growth (HOP-62 NSCLC)	growth (NCI-H460 lung)	growth (HOP-92 NSCLC)	growth (NCI-H522 lung)	growth (A549/ATCC NSCLC)	growth (786-0 renal)
C=C1C(=O)O[C@H]2[C@H]1CC/C(COC(=O)/C=C\C(=O)NCc1ccc(Cn3c(=O)sn(CCCC)c3=O)cc1)=C\CC[C@@]1(C)O[C@@H]21	-61.4% (active)	-70.4% (active)	35.4%	-35.7% (active)	-54.3% (active)	-67.7% (active)	-44.5% (active)	0.708% (active)	-76.8% (active)
CCOC(=O)c1c(C)nc2c(c1N)/C(=C/c1ccc(OC)cc1)C(=O)N2Cc1ccc(F)cc1	-38.2% (active)	8.52% (active)	9.93% (active)	-45.3% (active)	2.95% (active)	-55.6% (active)	-69.6% (active)	12%	-50.6% (active)
CCNCCNc1cc(-c2ccc(C(F)(F)F)cc2)c(C#N)c2nc3cc(Cl)c(Cl)cc3n12	-76.6% (active)	99.8%	-95.4% (active)	-82.4% (active)	-71.6% (active)	-83.5% (active)	-73.3% (active)	-88.4% (active)	-78% (active)
